Measured values: the supplement of paper PMC12282887
± gives the standard deviation of the averaged measurements.

Columns and labels:
Experiment in all cases: promoter activity interaction Z-score (Lux/OD deviation from empty-vector control); higher = stronger promoter induction by the compound
[1] = system: E. coli BW25113 acrABp lux reporter
Summary of the method: (§1)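 Four 1:2 dilutions of each compound were tested in biological duplicates on E. coli BW25113 carrying low-copy luxCDABE promoter reporters, either wild type or deleted for one of three genes. Cultures of 40 µl LB Lennox in 384-well plates were kept at 37°C and read for OD600 and luminescence every 30 min for 12 h. Integration windows were 0–8 h for wild type and 1–9 h for deletion strains, and wells under 10% of the median growth value were discarded. The score is a Z-transformed residual of growth-normalised luminescence relative to a control fit.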

[2] = system: E. coli BW25113 marRABp lux reporter
Summary of the method: as §1

[3] = system: E. coli BW25113 micFp lux reporter
Summary of the method: as §1

[4] = system: E. coli BW25113 ompFp lux reporter
Summary of the method: as §1

[5] = system: E. coli BW25113 robp lux reporter
Summary of the method: as §1

[6] = system: E. coli BW25113 soxSp lux reporter
Summary of the method: as §1

[7] = system: E. coli BW25113 tolCp lux reporter
Summary of the method: as §1

[8] = 20.7 µg/ml, genetic background: wild type
[9] = 20.7 µg/ml, genetic background: ΔmarA
[10] = 20.7 µg/ml, genetic background: Δrob
[11] = 20.7 µg/ml, genetic background: ΔsoxS
[12] = 41.4 µg/ml, genetic background: wild type
[13] = 41.4 µg/ml, genetic background: ΔmarA
[14] = 41.4 µg/ml, genetic background: Δrob
[15] = 41.4 µg/ml, genetic background: ΔsoxS
[16] = 82.8 µg/ml, genetic background: wild type
[17] = 82.8 µg/ml, genetic background: ΔmarA
[18] = 82.8 µg/ml, genetic background: Δrob
[19] = 82.8 µg/ml, genetic background: ΔsoxS
[20] = 165.6 µg/ml, genetic background: wild type
[21] = 165.6 µg/ml, genetic background: ΔmarA
[22] = 165.6 µg/ml, genetic background: Δrob
[23] = 165.6 µg/ml, genetic background: ΔsoxS

CN(C)C(=N)NC(=N)N [Metformin]
promoter activity interaction Z-score [1, 8]: -0.326 ± 0.14 | promoter activity interaction Z-score [1, 9]: 0.815 ± 0.45 | promoter activity interaction Z-score [1, 10]: -0.31 ± 0.23 | promoter activity interaction Z-score [1, 11]: -0.0221 ± 0.28 | promoter activity interaction Z-score [1, 12]: -0.0908 ± 0.043 | promoter activity interaction Z-score [1, 13]: 0.174 ± 0.41 | promoter activity interaction Z-score [1, 14]: 0.377 ± 0.017 | promoter activity interaction Z-score [1, 15]: -0.0209 ± 0.61 | promoter activity interaction Z-score [1, 16]: -0.145 ± 0.14 | promoter activity interaction Z-score [1, 17]: 0.000785 ± 1.4 | promoter activity interaction Z-score [1, 18]: 0.271 ± 0.043 | promoter activity interaction Z-score [1, 19]: -0.155 ± 0.2 | promoter activity interaction Z-score [1, 20]: -0.249 ± 0.13 | promoter activity interaction Z-score [1, 21]: 0.575 ± 0.81 | promoter activity interaction Z-score [1, 22]: 0.41 ± 0.17 | promoter activity interaction Z-score [1, 23]: 0.11 ± 0.051 | promoter activity interaction Z-score [2, 8]: -0.244 ± 0.08 | promoter activity interaction Z-score [2, 9]: 0.0455 ± 0.11 | promoter activity interaction Z-score [2, 10]: -0.139 ± 0.14 | promoter activity interaction Z-score [2, 11]: -0.145 ± 0.0015 | promoter activity interaction Z-score [2, 12]: -0.1 ± 0.072 | promoter activity interaction Z-score [2, 13]: -0.132 ± 0.1 | promoter activity interaction Z-score [2, 14]: -0.0299 ± 0.073 | promoter activity interaction Z-score [2, 15]: -0.0239 ± 0.17 | promoter activity interaction Z-score [2, 16]: -0.104 ± 0.063 | promoter activity interaction Z-score [2, 17]: -0.195 ± 0.23 | promoter activity interaction Z-score [2, 18]: -0.113 ± 0.043 | promoter activity interaction Z-score [2, 19]: -0.0656 ± 0.052 | promoter activity interaction Z-score [2, 20]: -0.551 ± 0.065 | promoter activity interaction Z-score [2, 21]: -0.242 ± 0.025 | promoter activity interaction Z-score [2, 22]: -0.0241 ± 0.2 | promoter activity interaction Z-score [2, 23]: 0.145 ± 0.22 | promoter activity interaction Z-score [3, 8]: -0.368 ± 0.019 | promoter activity interaction Z-score [3, 9]: -0.0629 ± 0.04 | promoter activity interaction Z-score [3, 10]: -0.153 ± 0.082 | promoter activity interaction Z-score [3, 11]: -0.139 ± 0.14 | promoter activity interaction Z-score [3, 12]: -0.177 ± 0.23 | promoter activity interaction Z-score [3, 13]: -0.102 ± 0.12 | promoter activity interaction Z-score [3, 14]: -0.0244 ± 0.0094 | promoter activity interaction Z-score [3, 15]: -0.233 ± 0.015 | promoter activity interaction Z-score [3, 16]: -0.161 ± 0.16 | promoter activity interaction Z-score [3, 17]: -0.0653 ± 0.072 | promoter activity interaction Z-score [3, 18]: -0.0658 ± 0.068 | promoter activity interaction Z-score [3, 19]: -0.0678 ± 0.068 | promoter activity interaction Z-score [3, 20]: -0.544 ± 0.37 | promoter activity interaction Z-score [3, 21]: -0.151 ± 0.025 | promoter activity interaction Z-score [3, 22]: -0.0629 ± 0.08 | promoter activity interaction Z-score [3, 23]: -0.000873 ± 0.19 | promoter activity interaction Z-score [4, 8]: -0.191 ± 0.037 | promoter activity interaction Z-score [4, 9]: 0.332 ± 0.047 | promoter activity interaction Z-score [4, 10]: -0.324 ± 0.2 | promoter activity interaction Z-score [4, 11]: -0.0538 ± 0.13 | promoter activity interaction Z-score [4, 12]: -0.037 ± 0.014 | promoter activity interaction Z-score [4, 13]: -0.125 ± 0.2 | promoter activity interaction Z-score [4, 14]: 0.267 ± 0.2 | promoter activity interaction Z-score [4, 15]: 0.0362 ± 0.37 | promoter activity interaction Z-score [4, 16]: 0.036 ± 0.056 | promoter activity interaction Z-score [4, 17]: 0.0389 ± 0.14 | promoter activity interaction Z-score [4, 18]: 0.322 ± 0.37 | promoter activity interaction Z-score [4, 19]: 0.0576 ± 0.088 | promoter activity interaction Z-score [4, 20]: -0.153 ± 0.11 | promoter activity interaction Z-score [4, 21]: 0.766 ± 0.041 | promoter activity interaction Z-score [4, 22]: 0.44 ± 0.62 | promoter activity interaction Z-score [4, 23]: 0.813 ± 0.41 | promoter activity interaction Z-score [5, 8]: 0.282 ± 0.18 | promoter activity interaction Z-score [5, 9]: 0.497 ± 0.0053 | promoter activity interaction Z-score [5, 10]: -0.187 ± 0.91 | promoter activity interaction Z-score [5, 11]: 0.397 ± 1.1 | promoter activity interaction Z-score [5, 12]: -0.109 ± 0.24 | promoter activity interaction Z-score [5, 13]: 0.171 ± 0.31 | promoter activity interaction Z-score [5, 14]: 0.416 ± 0.36 | promoter activity interaction Z-score [5, 15]: 0.638 ± 1.1 | promoter activity interaction Z-score [5, 16]: 0.336 ± 0.065 | promoter activity interaction Z-score [5, 17]: 0.0784 ± 0.21 | promoter activity interaction Z-score [5, 18]: 0.39 ± 0.41 | promoter activity interaction Z-score [5, 19]: 0.405 ± 0.19 | promoter activity interaction Z-score [5, 20]: -0.305 ± 0.39 | promoter activity interaction Z-score [5, 21]: 0.28 ± 0.035 | promoter activity interaction Z-score [5, 22]: 0.519 ± 0.11 | promoter activity interaction Z-score [5, 23]: 0.649 ± 0.18 | promoter activity interaction Z-score [6, 8]: -0.232 ± 0.14 | promoter activity interaction Z-score [6, 9]: 0.132 ± 0.02 | promoter activity interaction Z-score [6, 10]: -0.07 ± 0.0035 | promoter activity interaction Z-score [6, 11]: 0.26 ± 0.056 | promoter activity interaction Z-score [6, 12]: -0.046 ± 0.095 | promoter activity interaction Z-score [6, 13]: 0.0673 ± 0.055 | promoter activity interaction Z-score [6, 14]: 0.0305 ± 0.041 | promoter activity interaction Z-score [6, 15]: 0.0287 ± 0.19 | promoter activity interaction Z-score [6, 16]: 0.0138 ± 0.19 | promoter activity interaction Z-score [6, 17]: -0.0135 ± 0.017 | promoter activity interaction Z-score [6, 18]: 0.0262 ± 0.22 | promoter activity interaction Z-score [6, 19]: -0.0818 ± 0.083 | promoter activity interaction Z-score [6, 20]: -0.199 ± 0.039 | promoter activity interaction Z-score [6, 21]: -0.0313 ± 0.093 | promoter activity interaction Z-score [6, 22]: -0.191 ± 0.24 | promoter activity interaction Z-score [6, 23]: 0.0168 ± 0.089 | promoter activity interaction Z-score [7, 8]: -0.594 ± 0.2 | promoter activity interaction Z-score [7, 9]: 1.15 ± 1.7 | promoter activity interaction Z-score [7, 10]: -0.505 ± 0.25 | promoter activity interaction Z-score [7, 11]: -0.306 ± 0.74 | promoter activity interaction Z-score [7, 12]: -0.0152 ± 1.1 | promoter activity interaction Z-score [7, 13]: -0.186 ± 1 | promoter activity interaction Z-score [7, 14]: 0.0225 ± 0.69 | promoter activity interaction Z-score [7, 15]: -0.32 ± 0.57 | promoter activity interaction Z-score [7, 16]: 0.0793 ± 0.27 | promoter activity interaction Z-score [7, 17]: 0.276 ± 0.67 | promoter activity interaction Z-score [7, 18]: -0.546 ± 0.36 | promoter activity interaction Z-score [7, 19]: 0.0771 ± 1.1 | promoter activity interaction Z-score [7, 20]: -0.144 ± 0.74 | promoter activity interaction Z-score [7, 21]: 0.284 ± 1.1 | promoter activity interaction Z-score [7, 22]: -0.698 ± 0.026 | promoter activity interaction Z-score [7, 23]: 0.3 ± 0.58
